Only some compounds are listed: those with a hit (about 2.2% of all), similar ones and a draw of the others.
FUS suppressor = qHTS for Suppressors of FUS Proteinopathy: Primary screen using FUS-linked yeast assay; S. cerevisiae FUS-expressing, growth rescue, OD600, 24 h; Potency, µM (doses to about 76.6 µM), hits mostly activators; 390,000 compounds, 0.24% hits;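 note: plate controls were DMSO vehicle for no effect and reference control for full effect; nearly all actives have a fitted effect of over 55% in size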
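Cultures pregrown in 2.5% raffinose medium are shifted to minimal medium containing 2% galactose to express toxic FUS. Compounds are tested at several concentrations. After 24hr at 30C, growth is quantified at 600 nm absorbance.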
aSyn rescue = qHTS of alpha-syn Inhibitors; Yeast expressing alpha-synuclein, growth rescue, BacTiter-Glo, 24 h; Potency, µM (titrated, usually from 46.1 µM), inactives show top-dose growth rescue (activation), hits mostly activators; 370,000 compounds, 0.14% hits; note: % of control where 0% means no effect; nearly all actives have a fitted effect of over 65% in size
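Readout is rescue of growth in alpha-synuclein-expressing yeast, so inhibitors of toxicity appear as activators. Growth after 24 hr at 30 deg C in galactose medium is quantified by luminescence.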
Abeta yeast res = qHTS for compounds that reverse cellular toxicity of Amyloid beta (A-beta) peptide in yeast: Primary Screen | yeast expressing A-beta42, growth rescue, OD600, 48 h; response scale: 0% DMSO, 100% iron-clioquinol control | Potency, µM (top dose mostly 46.1 µM), usual class: activators | 410,000 compounds, 0.063% hits | AID 1347071, 2019; note: nearly all actives have a fitted effect of over 55% in size
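Growth rescue measured by 600 nm absorbance after 48 h yeast culture at 30 C with compound. Values normalized between DMSO and an equimolar ferric chloride plus clioquinol control.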
TDP-43 yeast inh = qHTS of TDP-43 Inhibitors | Potency, µM (series often up to 46.1 µM), inactives show at the top dose growth rescue (activation), most hits filed as activators | TDP-43 expressing yeast growth rescue, BacTiter-Glo, 24 h | AID 652104, 2013 | 410,000 compounds, 1.8% hits; note: % of control where 0% means no effect; nearly all actives have a fitted effect of over 50% in size
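Galactose-induced TDP-43 yeast, OD600=0.02, compound pinned; 24 hr, 30 deg C; BacTiter-Glo luminescence for growth. Inhibitors of TDP-43 toxicity read as activators.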
Mito fusion yeast = qHTS Assay for Small Molecule Inhibitors of Mitochondrial Division or Activators of Mitochondrial Fusion; Potency, µM (highest dose often 46.1 µM), without a hit: top-dose growth rescue (activation), usual class: activators; AID 485298, 2010; 320,000 compounds, 0.23% hits; S. cerevisiae fusion-defective mutant growth rescue, CellTiterGlo 48 h; note: % of control where 0% means no effect; nearly all actives have a fitted effect of over 45% in size
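Yeast fusion mutant, YPEG (non-fermentable carbon), compound, 48 h at 37C non-permissive; CellTiterGlo added, 10 min RT, luminescence read. Rescued growth = division inhibition.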
An asterisk follows results filed as active; i = inactive; ? = inconclusive; . = no result shown. Calls come from the whole dose curve; as a rule, active = well fitted curve in the direction sought with a large enough effect; inconclusive = small, poorly fitted or top-dose-only effect, or another doubt; inactive = no such curve, though single readings can be large; an effect the other way counts as inactive or inconclusive. Potency is the fitted concentration of half-maximal effect.

SMILES | FUS suppressor | aSyn rescue | Abeta yeast res | TDP-43 yeast inh | Mito fusion yeast
COc1ccc(CN(Cc2ccccc2)C(=O)c2ccno2)cc1COc1ccc(NC(C)=O)cc1 | . | 0% | . | . | .
CCCCNC(=O)C[C@H]1C[C@@]2(C(=O)OC)C(=C[C@H](C3CCCC3)O[C@@H]2C)N(CCC2=CCCCC2)C1=O | i | . | . | . | .
C[C@@H]1CCN(C2CC2)S(=O)(=O)c2ccc(N3CC[C@H](N(C)C)C3)cc2O1 | i | . | . | . | .
COc1cccc(N/C(SCc2ccccc2C)=C(/C#N)C(=O)NCc2cccs2)c1 | . | 3% | i | 8% | -5%
COc1ccccc1/C=C1/C(=O)ON=C1C | i | -9% | i | 14µM* | -4%
O=C(CC1CCCC1)N1CC[C@H]2[C@H](CCCN2Cc2ccccc2)C1 | i | . | . | . | .
Cc1cccc(C(=O)N2CCC(=O)N([C@H](COCc3cccc(Cl)c3)Cc3ccccc3)CC2)c1 | ? | ? | i | 35µM* | .
COc1cccc(NCc2nnc(SC(C(=O)N(C)C)c3ccccc3)n2C2CCCCC2)c1 (stereo not given) | . | 6% | . | . | .
Cc1ccc(Cl)cc1-n1ncc2c(NCCc3ccccc3)ncnc21 | i | . | i | 22µM* | .
CC1(C(=O)Nc2cccc3c2CCCC3)CCN1C(=O)c1cccc(F)c1 (stereo not given) | i | 9% | i | 28µM* | .
O=C(NCCOc1ccccc1Cl)c1cc(F)c(F)cc1Cl | . | 14% | i | 8.9µM* | 1%
Cc1ccccc1NC(=O)CSc1nc2ccc(NC(=O)CCc3ccccc3)cc2s1 | i | . | i | 4% | .
O=C(NCCSc1ccc(Cl)cc1)c1ccco1 | i | -3% | i | 7.1µM* | 0%
COc1cn(CC(=O)Nc2ccc(C)cc2)c(CN2CCCCC2)cc1=O | i | . | i | 15% | .
Cc1cc(SCC(=O)OCC(=O)NCC2CCCO2)c(C)cc1Br (stereo not given) | i | 5% | i | 25µM* | -1%
COc1cccc(-c2cc3nc(Nc4ccc(OC)c(OC)c4)n(C)c(=O)c3s2)c1 | i | -1% | i | 0% | .
COc1ccc(Sc2nc(-c3ccccn3)ncc2OC)cc1 | i | 13% | ? | 2% | 9%
COc1ccc(-c2cc(C)no2)cc1S(=O)(=O)NCc1ccco1 | i | . | i | -1% | .
N#Cc1cccc(NC(=O)OCCCN2CCC3(CCCCC3)C2=O)c1 | i | . | . | . | .
C=CCc1cccc(CNc2ccc(Br)cc2)c1O | i | 17% | i | 22µM* | -6%
CCCc1nc(SCC(=O)N2CCC(Cc3ccccc3)CC2)c2c(=O)n(C)c(=O)n(C)c2n1 | i | 1% | i | 35µM* | 26%
O=C(CSc1nc(-c2ccccc2)c(-c2ccccc2)o1)N1CCCCC1 | ? | -20% | i | 0% | .
O=C(COc1ccccc1)Nc1nc(-c2ccncc2)cs1 | i | -11% | i | 18% | -2%
FC(F)(F)c1ccc2c(c1)ncc1c(-c3ccccc3)nn(-c3ccccc3)c12 | i | . | i | -3% | .
O=C(NC1CCSc2ccccc21)c1cc([N+](=O)[O-])ccc1N1CCOCC1 (stereo not given) | i | -1% | i | 35µM* | -37%
SMILES | FUS suppressor | aSyn rescue | Abeta yeast res | TDP-43 yeast inh | Mito fusion yeast
Cc1ccccc1COC(=O)c1cc([N+](=O)[O-])ccc1N1CCOCC1 | i | 17% | i | 26% | 10%
COc1ccc(-n2c(C)nn(C)c2=O)cc1 | i | 0% | i | 12% | 0%
O=[N+]([O-])c1ccc(/C=C2\C=Cc3ccccc32)cc1 | . | -2% | . | . | .
COc1ccc(-c2c(-c3cc(OC)cc(OC)c3)n(C)c3ccc(Br)cc23)cc1 | i | 1% | i | 13% | 2%
N/C(=N\OC(=O)c1cccc(Br)c1)c1ccccc1 | i | -22% | i | 13µM* | -3%
COc1ccccc1NC(=O)COc1cccnc1[N+](=O)[O-] | i | 9% | i | 7.9µM* | .
CC(=O)Oc1ccccc1-c1nc(/C=C/c2ccccc2)no1 | i | -14% | i | 18µM* | -6%
COc1ccc(-c2coc3c(C(=O)Nc4ccc(OC)nc4)cccc23)c(C)c1 | i | -17% | i | 35µM* | .
C[C@@H]1CCCCO[C@H](CN(C)C(=O)Nc2cccc3ccccc23)[C@@H](C)CN([C@H](C)CO)C(=O)c2cc(N(C)C)ccc2O1 | i | -2% | i | 0% | .
CCC(C)CNC(=O)c1cn(C(C)c2ccccc2)nn1 (stereo not given) | i | . | . | . | .
O=C(OCc1cn(Cc2cccc(F)c2F)nn1)N1CCCC1 | i | . | . | . | .
N/C(Cc1cccc2ccccc12)=N\OC(=O)c1ccccc1F | . | -26% | i | 22µM* | -2%
Fc1ccccc1NC(=S)NCCc1cccc(Cl)c1 | i | -1% | 22µM* | ? | -2%
COc1ccc(S(=O)(=O)N2CCC(c3nnc(-c4ccccc4C)o3)CC2)c(OC)c1 | 32µM* | . | i | 0% | .
Nc1cc(-c2ccccc2)nn1Cc1ccc(Cl)cc1 | i | 17% | i | 26% | -1%
COc1cc(-c2cc(OC)c3c(C)oc(C)c3c(=O)c2)ccc1OC(=O)c1ccccc1C | ? | . | i | 20µM* | .
CCc1nc2ccc(C(=O)N3CCN(c4ccccc4)CC3)cc2nc1CC | ? | 8% | i | ? | 1%
C#CCOCCOCCOCCNc1nc(N2CCN(C(=O)CCCCCCCCCCNC(=O)[C@@H](CCSC)n3cc(CCO)nn3)CC2)nc(N2CCN(C(=O)CCCCCCCCCCNC(=O)[C@H](CCCN=C(N)N)n3cc(C[C@@H](C)CC)nn3)CC2)n1 | 10µM* | -50% | i | -1% | -7%
COC(=O)c1ccccc1NC(=O)CN1C(=O)COc2ccccc21 | i | 2% | i | 20% | .
COc1cc(-c2cnc3c(NC=O)cc(-c4cccc(C(F)(F)F)c4)cn23)cc(OC)c1OC | ? | 11% | i | 0% | .
Cc1c(C(=O)OCC(=O)Nc2ccc(N3CCOCC3)cc2)oc2ccccc12 | i | -6% | i | 11% | -2%
COc1ccc(N(C)C(=O)Cn2cc(S(=O)(=O)N3CCN(c4ccccc4F)CC3)c3ccccc3c2=O)c(OC)c1 | ? | . | i | -5% | .
COc1cccc(C(=O)n2ccc3ccc(-c4ccc5ccn(Cc6ccc(C#N)cc6)c5c4)cc32)c1 | i | . | . | . | .
FC(F)(F)c1ccccc1Cc1c(-c2cccc(Br)c2)nc2c3ccccc3ccn12 | i | 2% | i | 14µM* | .
O=C(CSc1nc2cc(Cl)ccc2s1)NCC1CCCO1 (stereo not given) | i | 8% | i | 20µM* | .

Bioassay records: PubChem, National Center for Advancing Translational Sciences (NCATS)
